Sampled rows, rich in hits. Any-hit rate of the full collection: about 4.1%.
Shn3 inh set2 = reduction of Shn3 3'UTR firefly luciferase signal, primary screen, Schnurri-3 inhibitor project, cell-based, Clone20 osteoblasts, set 2 | Clone20 osteoblast Shn3 3'UTR firefly luciferase, 24 h | inhibition, % at 12.5 µM | 360,000 compounds, 0.52% hits;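 active = mean inhibition of at least 75% with every replicate also reaching 75%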;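 also: 0% = median of neutral control wells and 100% = pilot-screen positive control compound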
Peg3 promoter = Peg3 promoter-driven luciferase inhibitors, primary screen, cell-based, HeLa, luciferase luminescence; inhibition, % at 20 µM; 360,000 compounds, 1.7% hits; AID 588405, 2011; HeLa PEG-Prom luciferase reporter, overnight;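 active = inhibition of at least 50% at 20 µM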
MITF TRPM1 inh = inhibitors of MITF-dependent TRPM1 promoter reporter, primary screen, cell-based, SK-MEL-5, single point, luciferase; inhibition, % at 12.5 µM; AID 488899, 2010; SK-MEL-5 TRPM1 promoter luciferase, 24 h; 330,000 compounds, 0.83% hits;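 active = mean inhibition across replicates of 60% or more, whatever share of single replicates reaches that level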
TWEAK Fn14 block = inhibitors of TWEAK-Fn14 signaling, primary screen, luciferase reporter cells, uHTS | TWEAK-stimulated Fn14 reporter cells, luciferase luminescence, 8 h | inhibition, % at 10 µM | 360,000 compounds, 2% hits | AID 1159606, 2016; in the data active = inhibition above about 50%
EBV LMP1 NFkB = EBV LMP1-driven NF-kappaB luciferase reporter inhibitors, primary screen, cell-based, luminescence, single point; LMP1-induced NF-kappaB luciferase reporter cells; inhibition, % at 12.5 µM; 350,000 compounds, 0.69% hits; AID 504558, 2011; in the data active = inhibition above about 41%;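 also: 0% = neutral control wells and 100% = reference inhibitor control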
TROY signal inh = inhibitors of TROY-driven NF-kB signaling, primary screen, Q293 LMP1-TROYcd cells, NF-kB luciferase, uHTS | Q293 LMP1-TROYcd NF-kB luciferase reporter, 4 h | inhibition, % at 10 µM | 360,000 compounds, 0.98% hits | AID 1347056, 2019;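 active = compounds whose plate-normalised and pattern-corrected inhibition of the luciferase reporter signal at the single screening dose is 50% or more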
* = called active by the depositor; . = no result shown.

SMILES	Shn3 inh set2	Peg3 promoter	MITF TRPM1 inh	TWEAK Fn14 block	EBV LMP1 NFkB	TROY signal inh
COc1ccc(NC(=O)N2CCCC(c3nc(-c4ccc(C(C)C)cc4)no3)C2)cc1 (centres undefined)	27	-60	16	59*	-25	69*
COC(=O)c1c(NC(=O)CSc2nnc3ccccn23)sc2c1CCC2	29	-2	1	18	2	4
COc1cc(C)c(C(C)C)cc1S(=O)(=O)NCCCn1ccnc1	7	3	4	12	-24	14
O=S(=O)(c1cccc(NC(=S)N2CCN(c3ccccc3F)CC2)c1)C(F)F	12	6	1	51*	-3	14
CCOC(=O)/C(C#N)=C/c1cc(C)n(-c2ccccc2)c1C	-9	-229	-63	84*	-25	89*
CCOC(=O)C1=NN(c2ccccc2)C2=NC(C)=C(C(=O)OC)C(c3ccc(C)cc3)N12 (centres undefined)	5	-25	-1	4	9	19
Clc1cccc(CN2CCc3c([nH]c4ccccc34)C2)c1	1	60*	9	13	12	2
C=CCOc1ccc(C2=NOC(C(=O)Nc3ccc4c(c3)OCCO4)C2)cc1OC (centres undefined)	19	21	-7	27	5	28
O=C(c1ccccc1)c1ccc(OCCCCN2CCCCC2)cc1	-1	-4	-6	70*	2	-14
Cc1cc(C)n(/N=C/c2cc([N+](=O)[O-])ccc2O)c(=O)c1	-4	8	-8	-25	-1	60*
Cc1ccc(Cl)cc1NCN1C(=O)c2ccccc2C1=O	12	10	.	15	0	-5
Cc1ccccc1OCC(=O)N/N=C/c1cccc(Oc2ccc([N+](=O)[O-])cc2[N+](=O)[O-])c1	-17	13	5	63*	0	30
CC(C)c1c(C(=O)N/N=C/c2cccc(OCc3ccc(F)cc3)c2)nnn1-c1nonc1N	5	-16	3	49	-3	53*
CN(C)S(=O)(=O)c1ccc(C(=O)Nc2nnc(SCc3cccc(F)c3)s2)cc1	-4	16	-7	-11	0	0
C=C(C)COc1ccc(-c2n[nH]c(C)c2-c2ccc(OC)cc2)c(O)c1	40	80*	6	2	3	-10
CCC(C(=O)N1CCc2ccccc2C1)n1nc(C)n2c(cc3occc32)c1=O (centres undefined)	3	19	-5	81*	2	.
Cc1nc(Nc2nc3ccccc3o2)nc(C)c1C	-39	-81	-3	57*	8	17
COc1ccc(NC(=O)COC(=O)CCNS(=O)(=O)c2ccc(Cl)cc2)cc1	-11	16	2	9	4	3
O=C(Oc1cccc(Nc2ncnc3ccccc23)c1)c1ccccc1Cl	15	-245	3	82*	11	59*
COc1cc(/C=C(/C(=O)O)c2ccc(-c3ccccc3)cc2)cc(OC)c1OC	-11	27	3	29	-2	3
CC1CC(C)CN(CCCNC(=O)C2CCCN(c3nnc(N4CCCC4=O)s3)C2)C1 (centres undefined)	-7	1	2	-6	6	-5
COC(=O)c1c(NC(=S)Nc2ccc(F)cc2[N+](=O)[O-])sc2c1CCCCC2	-13	6	8	-9	5	-19
C=CCn1c(-c2ccc(OC)cc2)csc1=Nc1c(C)n(C)n(-c2ccccc2)c1=O	23	15	23	10	42*	11
O=C(N/N=C/c1cc(Br)cc(Br)c1O)c1cccc(S(=O)(=O)N2CCOCC2)c1	7	55*	27	4	27	24
COc1ccc(C(=O)CCS(=O)(=O)c2ccc(C)cc2)cc1OC	-24	59*	-3	5	-1	20
SMILES	Shn3 inh set2	Peg3 promoter	MITF TRPM1 inh	TWEAK Fn14 block	EBV LMP1 NFkB	TROY signal inh
CC(=O)c1c(C)oc2c1C(=O)c1ccccc1C2=O	-5	42	79*	24	4	28
C#CCOCCOCCOCCNc1nc(N2CCN(C(=O)CCCCCCCCCCNC(=O)[C@H]([C@@H](C)CC)n3cc(CCCCCN)nn3)CC2)nc(N2CCN(C(=O)CCCCCCCCCCNC(=O)[C@H](CCCCN)n3cc(CCCC(=O)O)nn3)CC2)n1	-15	-27	-5	-24	6	2
CC(NC(=O)COC(=O)c1c[nH]c2ccccc12)c1ccccc1 (centres undefined)	-19	-36	9	-3	-10	14
CC(C)N1C(=O)/C(=C\c2nc3ccccc3c(=O)[nH]2)c2ccccc21	-13	61*	-18	68*	-10	15
CC(O)CNCc1ccc(-c2ccccc2)cc1 (centres undefined)	-4	-11	-12	-19	-8	-12
COc1cccc(CN(C)CC(=O)Nc2cccc(S(N)(=O)=O)c2)c1OC	-1	4	2	6	5	-11
OCCCNc1ncnc2sc(-c3ccccc3)cc12	1	-14	0	12	4	-7
CCn1c(/C=N/Nc2ccc(C(=O)O)cc2)nc2ccccc21	18	-50	-17	-11	-3	-41
O=C(/C=C/c1ccccc1)NNC(=O)c1cccc(Cl)c1	-38	-14	-6	6	-4	-25
CCOc1ccc(N(CC(=O)NC2CCCC2)S(=O)(=O)c2c(C)[nH]c(=O)[nH]c2=O)cc1	4	72*	2	7	-5	-11
CCOC(=O)c1sc(NC(=O)CN2CCCC2)c(C(=O)OCC)c1C	28	0	7	-15	-16	2
Cc1cccc(N(C)S(=O)(=O)c2ccc(-c3cnc(C4CC4)o3)cc2)c1	13	12	56	17	12	43
CC(C)NC(=O)Nc1cccc2c1O[C@H](CN(C)C(=O)Nc1ccccc1)[C@@H](C)CN([C@H](C)CO)C2=O	3	8	-4	-6	33	-4
Cc1cccc2c(=O)c(Br)c(C)n(Cc3ccccc3)c12	-19	12	11	-17	-7	-4
O=c1[nH]c(C2CCN(S(=O)(=O)c3ccccc3C(F)(F)F)CC2)nc2c1nnn2Cc1ccccc1	2	51*	7	-41	-6	51*
COCCCN(Cc1cc(OC)c(OC)c(OC)c1)C(=S)Nc1cccc(Cl)c1	82*	13	.	4	5	6
COc1cccc(C(=O)NCC(=O)OCc2ccc(F)cc2Cl)c1	-2	7	9	20	-22	4
CCCCN(C)C(=O)c1ccc(Nc2nc(C(N)Cc3ccccc3)cs2)nc1 (centres undefined)	14	40	.	14	.	4

Source: PubChem (several laboratories)
